PubChem BioAssay
Values without a mark were called inactive. Where a call stands in place of a potency, no number is given. For some of these results: Potency and affinity values are given separately. Active and inactive are the calls of the source. Unless noted, no rule for the calls is given here.

What was measured:
[1] = antimalarial activity against Dd2 strain (AID 2302;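 active = growth inhibition above 50% at the single 2 µM test dose, taken to imply half-maximal potency below 2 µM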); settings: P. falciparum Dd2 in RBCs, LDH growth readout, 72 h; at 2 µM; stronger effect = higher value
[2] = human hepatoma cell viability loss – ATP luminescence, cytotoxicity control for P. falciparum antimalarial project, primary screen (AID 2303;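 active = inhibition above 50%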); settings: HepG2 viability, 24-48 h, at 10 µM, stronger effect = higher value
[3] = molecular target: L-lactate dehydrogenase (Plasmodium falciparum (isolate CDC / Honduras)) (UniProt Q27743); experiment: PfLDH activity inhibition – cell lysate, 3D7 strain, counter-screen for P. falciparum growth inhibition project (AID 2304); settings: P. falciparum 3D7 crude extract, LDH APAD/NBT absorbance; at 2 µM; stronger effect = higher value
[4] = inhibition of 3D7 malaria parasite growth – strain 3D7 (AID 2306); settings: P. falciparum 3D7 erythrocytic growth, LDH absorbance, 72 h; at 2 µM; stronger effect = higher value
[5] = molecular target: Calcium-dependent protein kinase 1 (Plasmodium falciparum (isolate 3D7)) (UniProt P62344); experiment: PfCDPK1 kinase inhibitors, biochemical, TCAMS library (AID 1159585; cut-off not given, nearly all actives have IC50 up to about 0.98 µM;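 also: inhibitors leave more ATP so luminescence rises with inhibition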); settings: recombinant PfCDPK1, Kinase-Glo ATP depletion luminescence
[6] = molecular target: Plasmodium falciparum protein kinase 6 (PK6, PF3D7_1337100) (UniProt Q8IDW1); experiment: PfPK6 kinase inhibitors, biochemical, TCAMS library (AID 1159586); settings: recombinant PfPK6, Kinase-Glo ATP depletion luminescence
[7] = molecular target: Protein kinase 7 (PK7), Plasmodium falciparum 3D7 (PF3D7_0213400) (UniProt Q7YTF7); experiment: inhibition of Plasmodium PK7 catalytic activity – biochemical, TCAMS antimalarial set, Kinase-Glo luminescence (AID 1159587); settings: recombinant PfPK7, Kinase-Glo ATP depletion luminescence
[8] = molecular target: Calcium-dependent protein kinase 4 (Plasmodium falciparum (isolate 3D7)) (UniProt Q8IBS5); experiment: PfCDPK4 kinase inhibitors, biochemical, TCAMS library (AID 1159588; cut-off not given, nearly all actives have IC50 up to about 0.91 µM); settings: recombinant PfCDPK4, Kinase-Glo ATP depletion luminescence
Calcium-dependent protein kinase 4 (Plasmodium falciparum (isolate 3D7)), sequence (Q8IBS5 whole entry, looked up): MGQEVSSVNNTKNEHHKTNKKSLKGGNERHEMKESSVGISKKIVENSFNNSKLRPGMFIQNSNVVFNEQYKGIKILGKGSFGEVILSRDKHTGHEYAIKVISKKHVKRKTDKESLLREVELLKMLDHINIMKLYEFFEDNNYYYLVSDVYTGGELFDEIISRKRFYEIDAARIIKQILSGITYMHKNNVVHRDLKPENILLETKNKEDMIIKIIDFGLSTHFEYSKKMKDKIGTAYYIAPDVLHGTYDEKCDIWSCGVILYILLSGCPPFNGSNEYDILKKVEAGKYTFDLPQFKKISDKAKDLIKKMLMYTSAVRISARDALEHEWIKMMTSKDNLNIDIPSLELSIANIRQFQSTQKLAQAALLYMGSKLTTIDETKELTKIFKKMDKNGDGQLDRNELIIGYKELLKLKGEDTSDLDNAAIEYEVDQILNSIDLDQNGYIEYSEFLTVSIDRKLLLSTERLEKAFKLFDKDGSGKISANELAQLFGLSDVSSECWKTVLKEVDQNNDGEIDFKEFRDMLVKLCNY

Calcium-dependent protein kinase 1 (Plasmodium falciparum (isolate 3D7)), sequence (P62344 whole entry, looked up): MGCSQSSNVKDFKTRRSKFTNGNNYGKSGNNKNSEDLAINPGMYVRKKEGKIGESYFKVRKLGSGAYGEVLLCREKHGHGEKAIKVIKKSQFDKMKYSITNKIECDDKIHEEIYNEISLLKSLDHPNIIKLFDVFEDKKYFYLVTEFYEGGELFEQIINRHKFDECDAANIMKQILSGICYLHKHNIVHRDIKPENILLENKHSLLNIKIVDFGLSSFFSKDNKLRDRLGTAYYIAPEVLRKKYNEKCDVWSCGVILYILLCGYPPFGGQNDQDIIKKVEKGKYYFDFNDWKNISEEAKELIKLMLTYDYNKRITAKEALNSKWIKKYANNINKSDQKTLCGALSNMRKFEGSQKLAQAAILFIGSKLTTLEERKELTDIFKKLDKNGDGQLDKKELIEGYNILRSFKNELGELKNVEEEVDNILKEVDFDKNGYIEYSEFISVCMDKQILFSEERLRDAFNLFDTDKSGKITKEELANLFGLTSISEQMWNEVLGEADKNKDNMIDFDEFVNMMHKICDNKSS
Plasmodium falciparum protein kinase 6 (PK6, PF3D7_1337100), sequence (Q8IDW1 1-305): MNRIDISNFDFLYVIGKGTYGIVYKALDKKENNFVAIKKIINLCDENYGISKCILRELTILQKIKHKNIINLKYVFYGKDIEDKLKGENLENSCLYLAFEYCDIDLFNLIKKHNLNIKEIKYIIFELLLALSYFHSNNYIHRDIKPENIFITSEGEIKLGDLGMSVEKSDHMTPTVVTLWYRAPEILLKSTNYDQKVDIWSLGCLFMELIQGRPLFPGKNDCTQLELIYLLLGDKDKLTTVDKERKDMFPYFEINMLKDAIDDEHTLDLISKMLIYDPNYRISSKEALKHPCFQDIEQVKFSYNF
Protein kinase 7 (PK7), Plasmodium falciparum 3D7 (PF3D7_0213400), sequence (Q7YTF7 1-343): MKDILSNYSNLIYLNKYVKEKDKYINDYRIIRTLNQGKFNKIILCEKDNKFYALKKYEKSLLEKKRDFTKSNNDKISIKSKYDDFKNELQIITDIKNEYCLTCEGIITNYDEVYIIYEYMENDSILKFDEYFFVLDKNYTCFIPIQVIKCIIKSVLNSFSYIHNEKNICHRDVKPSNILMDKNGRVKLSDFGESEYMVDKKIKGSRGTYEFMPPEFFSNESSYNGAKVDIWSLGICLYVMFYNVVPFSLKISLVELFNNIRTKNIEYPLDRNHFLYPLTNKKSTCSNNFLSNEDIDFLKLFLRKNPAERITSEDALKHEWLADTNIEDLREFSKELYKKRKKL
L-lactate dehydrogenase (Plasmodium falciparum (isolate CDC / Honduras)), sequence (Q27743 whole entry, looked up): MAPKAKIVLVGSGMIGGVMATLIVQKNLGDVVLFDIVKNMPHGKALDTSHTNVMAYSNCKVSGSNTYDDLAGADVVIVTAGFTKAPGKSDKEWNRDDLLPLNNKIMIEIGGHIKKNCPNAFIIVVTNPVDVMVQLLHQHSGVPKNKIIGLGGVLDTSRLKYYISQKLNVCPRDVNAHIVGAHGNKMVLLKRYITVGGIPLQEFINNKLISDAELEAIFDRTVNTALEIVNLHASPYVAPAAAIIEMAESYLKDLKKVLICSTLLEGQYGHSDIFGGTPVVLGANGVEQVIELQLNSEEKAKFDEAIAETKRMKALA

SMILES | growth inhibition [1] | inhibition [2] | inhibition [3] [%] | growth inhibition [4] | outcome [5] | outcome [6] | outcome [7] | outcome [8]
NC1CCN(Cc2cccc(-c3cccc(-c4nc5ccccc5[nH]4)c3)c2)C1 (stereo not drawn) | -2% | 14% | -3 | 100% (active) | inactive | inactive | inactive | inactive
Cc1ccc(Nc2nnc(SCC(=O)Nc3ccc(CN4CCCC4)cc3)s2)cc1 | -2% | 4% | -2 | 91% (active) | inactive | inactive | inactive | inactive
Cc1[nH]c2c(NCc3ccc(F)cc3)nccc2c1C | -3% | 63% (active) | -3 | 83% (active) | inactive | inactive | inactive | inactive
CN(c1ccccc1)c1ccnc(/N=C(\N)Nc2ccc(Cl)cc2)n1 | 6% | 30% | -1 | 87% (active) | inactive | inactive | inactive | inactive
O[C@@H](c1ccc2ccccc2c1)[C@@H]1CN(CCc2ccccc2)CC[C@@]1(O)c1ccccc1 | 96% (active) | 1% | 1 | 99% (active) | inactive | inactive | inactive | inactive
N#Cc1ccc(NC(=O)Nc2ccc3c(c2)CCN(C2CCC2)CC3)cc1 | 11% | 6% | -8 | 96% (active) | inactive | inactive | inactive | inactive
COC(=O)c1sc(-c2ccc(Cl)cc2)cc1N(CCCN1CCC(N2CCCCC2)CC1)S(=O)(=O)c1ccc(C)cc1 | 86% (active) | 25% | -2 | 103% (active) | inactive | inactive | inactive | inactive
Cc1cccc2[nH]c(-c3ccc(-c4cccc(CN5CCC(C(N)=O)CC5)c4)s3)nc12 | 16% | 1% | 4 | 86% (active) | inactive | inactive | inactive | inactive
CCCOc1cc(Cc2cnc(N)nc2N)cc(OC)c1OC | 1% | 21% | 8 | 85% (active) | inactive | inactive | inactive | inactive
COc1ccc2nc(-c3cccc(C)n3)nc(Nc3ccncc3)c2c1 | 42% | -1% | -3 | 101% (active) | inactive | inactive | inactive | inactive
CCCCCCCN1CC[C@@H](CCCc2ccnc3ccc(OCCN4CCOCC4)cc23)[C@@H](CC)C1 | 3% | 14% | 0 | 89% (active) | inactive | inactive | inactive | inactive
O=c1cc(NCCCNC2CCOc3c(Cl)cccc32)[nH]c2ccccc12 (stereo not drawn) | 27% | -3% | 3 | 96% (active) | inactive | inactive | inactive | inactive
O=C(N[C@@H](Cc1ccccc1)C(=O)NC1CCCCCC1)c1ccc(O)c(-c2ccc(Cl)c(Cl)c2)c1 | 99% (active) | -6% | -9 | 92% (active) | inactive | inactive | inactive | inactive
N=C(N)CCN(Cc1ccccc1)c1ccc(Cl)cc1 | 98% (active) | 1% | 4 | 98% (active) | inactive | inactive | inactive | inactive
C[C@H](Cc1ccc(C(=O)OC(c2ccccc2)c2ccccc2)cc1)NC[C@H](O)c1ccccc1 | 98% (active) | 83% (active) | -3 | 100% (active) | inactive | inactive | inactive | inactive
Cc1cc2[nH]c(-c3ccc(C(=O)NCCCN4CCN(c5cccc(Cl)c5)CC4)cc3)nc2cc1Cl | 73% (active) | 1% | 6 | 98% (active) | inactive | inactive | inactive | inactive
C=C[C@]1(C)C[C@@H](OC(=O)c2n[nH]c3ccccc3c2=O)[C@]2(C)[C@H](C)CC[C@]3(CCC(=O)[C@H]32)[C@@H](C)[C@@H]1O | 84% (active) | -6% | 0 | 96% (active) | inactive | inactive | inactive | inactive
CN(C)CCOc1cc(NC(=O)Nc2ccc(-c3ccncc3)c3ccccc23)ccc1I | 46% | 35% | -3 | 97% (active) | inactive | inactive | inactive | inactive
COc1ccc(-c2nc(NC(=O)Cc3coc4cc(OC)ccc34)sc2C)cc1 | 77% (active) | 9% | -2 | 100% (active) | inactive | inactive | inactive | inactive
CC(=O)c1ccc(-c2ccccc2)s1 | 2% | -2% | 8 | 92% (active) | inactive | inactive | inactive | inactive
CC1CCC(NC(=O)c2nn(-c3ccc(Cl)cc3)c(=O)c3ccccc23)CC1 (stereo not drawn) | 67% (active) | 3% | -3 | 91% (active) | inactive | inactive | inactive | inactive

SMILES | growth inhibition [1] | inhibition [2] | inhibition [3] [%] | growth inhibition [4] | outcome [5] | outcome [6] | outcome [7] | outcome [8]
COc1ccc2nc3cc(Cl)ccc3c(Nc3ccc(O)c(CN4CC5CCC(CC5)C4)c3)c2c1 | 100% (active) | 17% | 3 | 102% (active) | inactive | inactive | inactive | inactive
COc1ccc(-c2cccc(NC(=O)c3cccs3)c2)cc1CN1CCCN(C)CC1 | 30% | 17% | 9 | 100% (active) | inactive | inactive | inactive | inactive
CCC(C)CN1CCN(c2ccc(NC(=O)c3cccs3)cc2)C(C)C1 (stereo not drawn) | 95% (active) | -4% | -2 | 95% (active) | inactive | inactive | inactive | inactive
O=C(NCC1CCCCC1)c1cc(=O)c2ccccc2o1 | 77% (active) | -1% | -2 | 98% (active) | inactive | inactive | inactive | inactive
COc1ccc(-c2cc(C(=O)N[C@@H](CC3CCCCC3)C(=O)NCCN3CCCC3)ccc2O)cc1 | 12% | 12% | 2 | 90% (active) | inactive | inactive | inactive | inactive
COc1cc(-c2cc3cc(Cl)c(Cl)cc3[nH]2)ccc1C(=O)NC1CCN(Cc2ccccc2)CC1 | 101% (active) | 12% | -3 | 102% (active) | inactive | inactive | inactive | inactive
COc1ccc(C2CCN(CCCNC(=O)c3ccc(NC(=O)c4ccc(Cl)cc4)cc3)CC2)c(OC)c1 | 58% (active) | 26% | 3 | 99% (active) | inactive | inactive | inactive | inactive
CC(C)C[C@@H](/C=N/NC(N)=O)NC(=O)[C@H](CC(C)C)NC(=O)[C@H](CC(C)C)NC(=O)OCc1ccccc1 | 99% (active) | 41% | -1 | 100% (active) | inactive | inactive | inactive | inactive
Cc1c(Cc2ccccc2Br)cnc2nc(N)nc(N)c12 | 97% (active) | 67% (active) | 0 | 88% (active) | inactive | inactive | inactive | inactive
O=C(CN1CCN(C(=O)c2ccco2)CC1)Nc1ccccc1Br | 96% (active) | 15% | -4 | 97% (active) | inactive | inactive | inactive | inactive
O=C(Nc1ccc(Oc2ccccc2)cc1)N(Cc1ccc(-c2ccc(CN3CCNCC3)cc2)cc1)C1CCN(Cc2ccccc2)CC1 | 73% (active) | 31% | -1 | 101% (active) | inactive | inactive | inactive | inactive
CCCN1CCN(CC(O)CNC(=O)Nc2ccc(Br)cc2)CC1 (stereo not drawn) | 100% (active) | 10% | 0 | 101% (active) | inactive | inactive | inactive | inactive
CCCNC(=O)c1ccc(N2CCC(c3ccccc3C)CC2)nc1 | 80% (active) | 6% | 2 | 86% (active) | inactive | inactive | inactive | inactive
CCc1c(CCNCCCCCCNCCc2ccc([N+](=O)[O-])cc2)ccc(OC)c1OC | 2% | 35% | 6 | 101% (active) | inactive | inactive | inactive | inactive
Cc1ccc2c(c1)C1(CC(=O)N(CCc3scnc3C)C1=O)C(=O)N2Cc1ccccc1 (stereo not drawn) | 73% (active) | -5% | 2 | 83% (active) | inactive | inactive | inactive | inactive
COc1cccc(NC(=O)Nc2cc(-c3ccc4[nH]ncc4c3)cc3c2CNC3=O)c1 | 100% (active) | 3% | 5 | 98% (active) | inactive | inactive | inactive | inactive
Nc1nc(N)c2cc3ccc(OCc4ccccc4)cc3nc2n1 | 75% (active) | 78% (active) | 0 | 100% (active) | inactive | inactive | inactive | inactive
CCNc1cc(C(=O)N[C@@H](Cc2ccccc2)[C@H](O)CNC23CCC(CC2)CC3)cc(N2CCCCS2(=O)=O)c1 | 98% (active) | 10% | 4 | 99% (active) | inactive | inactive | inactive | inactive
Oc1ccc(C2CNCCc3c2cc(O)c(OCc2ccccc2)c3Cl)cc1 (stereo not drawn) | 8% | 14% | 5 | 98% (active) | inactive | inactive | inactive | inactive
Cn1nc(-c2ccccc2F)c2cc(C(=O)NC3CCN(Cc4ccccc4)CC3)sc21 | 34% | 5% | 3 | 97% (active) | inactive | inactive | inactive | inactive
